Compound activity from PubChem.
MARV entry inh – qHTS for inhibitors of binding or entry into cells for Marburg Virus; Marburg virus pseudotyped entry inhibition, cell reporter; Potency, µM (highest dose often 37.8 µM), most hits filed as inhibitors; 1.8% of 300,000 active; calls by dose curve; tested in HEK293 cells
HCMV inh – qHTS Assay for inhibitors of the human cytomegalovirus (HCMV) | HFF cells, HCMV-luciferase reporter, 72 h; active compounds read low | AID 1259415, 2018 | activity change, negative = inhibition, % at 57.5 µM | 4.5% of 410,000 active; in the data active = activity change below about -60%; inconclusive = no clear call, values can overlap the other calls; inactive = above about -39%
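Compounds were evaluated in HFFs infected with an HCMV luciferase reporter virus (MOI 1 PFU/cell). Luciferase in lysates collected 72 h post infection served as the replication measure.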
Giardia FBPA inh – qHTS Assay for Inhibitors of Fructose-1,6-bisphosphate Aldolase from Giardia Lamblia; A8B2U2; purified Giardia FBPA; Potency, µM (doses to about 59.6 µM), usual class: inhibitors; 0.71% of 290,000 active; AID 2451, 2010; note: nearly all actives have a fitted effect of over 55% in size
Target sequence (A8B2U2 whole entry, looked up): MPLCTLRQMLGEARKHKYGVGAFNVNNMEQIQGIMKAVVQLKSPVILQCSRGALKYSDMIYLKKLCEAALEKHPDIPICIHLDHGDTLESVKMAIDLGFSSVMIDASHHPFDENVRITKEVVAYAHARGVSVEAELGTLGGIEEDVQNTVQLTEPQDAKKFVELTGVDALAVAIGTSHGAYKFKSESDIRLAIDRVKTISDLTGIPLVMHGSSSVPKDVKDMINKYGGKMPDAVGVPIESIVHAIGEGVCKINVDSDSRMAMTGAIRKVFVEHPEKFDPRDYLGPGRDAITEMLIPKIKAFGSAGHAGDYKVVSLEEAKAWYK
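40 nM FBPA preincubated 10 min at RT with compound (up to 57.5 uM final), then substrate plus GAPDH/TPI/NAD/arsenate coupling and diaphorase/resazurin added. Fluorescence read after 20 min at RT, 525/598 nm.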
LASV entry inh – qHTS for Inhibitors of binding or entry into cells for Lassa Virus; Lassa virus pseudotype entry inhibition, cell reporter; Potency, µM (series often up to 37.9 µM), most hits filed as inhibitors; 1.2% of 300,000 active; AID 540256, 2011; calls by dose curve; tested in HEK293 cells; note: nearly all actives have a fitted effect of over 50% in size
FMDV inh – High Throughput Screening for Foot and Mouth Disease Virus Antivirals; FMDV antiviral cell-based qHTS; Potency, µM (highest dose often 57.9 µM), actives largely listed as inhibitors; 1.2% of 410,000 active; AID 1159524, 2015; calls by dose curve; tested in HEK293T cells; note: read-out not given here; nearly all actives have a fitted effect of over 45% in size
HCV inh – qHTS Assay for Inhibitors of Hepatitis C Virus (HCV); Potency, µM (doses to about 41.8 µM), most hits filed as inhibitors; Huh7.5.1 HCVcc-Cre infection, luciferase reporter, 44 h; 3.4% of 340,000 active
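Seed cells (1,000/well) for 4 h; treat with compound and infect with HCVcc-Cre, moi about 0.5. Incubate 44 h, then detect luciferase activity.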
Each line names hits and unclear results; the compound was inactive in the other large screens. An excerpt weighted towards active compounds, which were near 8.3% of everything screened. Unless noted, calls come from the whole dose curve; as a rule, active = well fitted curve in the direction sought with a large enough effect; inconclusive = small, poorly fitted or top-dose-only effect, or another doubt; inactive = no such curve, though single readings can be large; an effect the other way counts as inactive or inconclusive.

COc1ccc(C2C(C#N)=C3NC(=O)c4c(sc5c4CCCCC5)N3C3=C2C(=O)CC(C)(C)C3)cc1 (centres undefined)	MARV entry inh inconclusive, Giardia FBPA inh inconclusive, LASV entry inh 23µM, HCV inh inconclusive
CCOC(=O)N1CCN(S(=O)(=O)c2ccc(C(=O)N(CCN(C)C)c3nc4ccc(Cl)cc4s3)cc2)CC1	HCV inh inconclusive (no result: MARV entry inh, Giardia FBPA inh, LASV entry inh)
Cc1nn(-c2ccccc2)c2nc(-c3ccccc3)cc(C(=O)N3CCOCC3)c12	MARV entry inh inconclusive, FMDV inh inconclusive, HCV inh inconclusive
Cc1cc(C(C)(C)C)cc(C)c1S(=O)(=O)N1CCN(C(=O)c2cc([N+](=O)[O-])c[nH]c2=O)CC1	HCMV inh -64.3, LASV entry inh inconclusive, FMDV inh inconclusive
O=[N+]([O-])c1ccc(N2CCCCCC2)c2nonc12	LASV entry inh inconclusive
CC(=O)N1CCC2(CC1)CN(C(c1ccccc1)c1ccccc1)C2	none (no result: MARV entry inh, HCMV inh, LASV entry inh, HCV inh)
O=C(c1ccccc1)c1ccc(OCCn2cnc3ccccc3c2=O)cc1	LASV entry inh 25.1µM, FMDV inh inconclusive
Cc1ccc(NS(=O)(=O)c2cc([N+](=O)[O-])ccc2NNC(=S)Nc2cc(C)ccc2C)c(C)c1	MARV entry inh inconclusive, HCMV inh -102.8, LASV entry inh 14.1µM, FMDV inh inconclusive, HCV inh 11.2µM
N#C/C(=C\c1cn(Cc2ccccc2)c2ccccc12)C(=O)NCc1ccco1	HCV inh inconclusive
N#CC(C(=O)C1=C(Cl)CCCC1)=C1SCCCS1	none (no result: HCMV inh, Giardia FBPA inh, LASV entry inh, FMDV inh, HCV inh)
C[C@@H]1CNC(=O)c2c(C(=O)Nc3ccc(CNC(=O)OC(C)(C)C)cc3)ncn21	HCMV inh -66, FMDV inh inconclusive (no result: MARV entry inh, Giardia FBPA inh, LASV entry inh, HCV inh)
CCCCCn1ccc(=N)cc1	HCMV inh -73, HCV inh 6.3µM
COc1cc2c(cc1OC)C(c1c[nH]c3ccccc13)NCC2 (centres undefined)	none (no result: MARV entry inh, HCMV inh, LASV entry inh, HCV inh)
Cc1cc2n(n1)C(c1cccs1)Nc1ccccc1-2 (centres undefined)	HCV inh 2.8µM
COC(=O)C(O)C(O)(CCC(C)C)C(=O)OC1C(OC)=CC23CCCN2CCc2cc4c(cc2C13)OCO4 (centres undefined)	none (no result: MARV entry inh, HCMV inh, LASV entry inh, FMDV inh, HCV inh)
COc1cc(Cl)c(C)cc1NC(=O)Cn1ncc2c(=O)oc3ccccc3c21	none (no result: Giardia FBPA inh, HCV inh)
O=c1[nH]c2ccc(Cl)cc2c(-c2ccccc2)c1N1CCN(CCO)CC1	MARV entry inh 10µM, LASV entry inh inconclusive, HCV inh inconclusive
Cc1ccc(C2=NC3(CCCCC3)NC2=S)cc1	MARV entry inh inconclusive
O=[N+]([O-])c1ccc(N/N=C2/CCCCC2c2ccccn2)cc1 (centres undefined)	MARV entry inh 1.12µM, LASV entry inh inconclusive, HCV inh inconclusive
CCCCC(=O)Nc1ccccc1C(=O)N1CCOCC1	none
CCOc1ccc(CCNC(=O)c2cc3cccc4c3n2CCS4)cc1	HCMV inh inconclusive, LASV entry inh inconclusive (no result: MARV entry inh, Giardia FBPA inh, HCV inh)
CC1(C)CC(=O)c2c(oc3ccc(NS(=O)(=O)c4cccc5cccnc45)cc23)C1	MARV entry inh inconclusive, HCMV inh inconclusive, LASV entry inh inconclusive, FMDV inh 11µM, HCV inh inconclusive
Clc1ccc(-n2nnnc2-c2ccccc2)cc1	none
O=C(COc1ccccc1)Nc1c(C(=O)N2CCN(c3ccc(F)cc3)CC2)oc2ccccc12	HCMV inh -107 (no result: MARV entry inh, Giardia FBPA inh, HCV inh)
COCC(=O)N1CCC2(CC1)CN(c1ccc(-c3ccccc3)cc1)C2	none (no result: MARV entry inh, HCMV inh, LASV entry inh, HCV inh)
COc1cc(OC)cc(-c2nc3ccccc3c(=O)n2OC(=O)c2ccccc2C)c1	MARV entry inh inconclusive, LASV entry inh 11µM
c1ccc(-c2nnsc2-c2ncc[nH]2)cc1	MARV entry inh inconclusive
CCCC1CCC(c2ccc(C(=O)NN)cc2)CC1 (centres undefined)	HCMV inh -79, LASV entry inh inconclusive
COc1ccc(/C=C/c2c([N+](=O)[O-])c(=O)n(C)c(=O)n2C)c(OC)c1OC	MARV entry inh inconclusive, HCMV inh -65, LASV entry inh inconclusive, FMDV inh inconclusive
Cc1cc(N/N=C/c2ccc(F)cc2)nc(NCc2ccccc2)n1	MARV entry inh inconclusive, LASV entry inh inconclusive, HCV inh 11.2µM
Cc1cccc(/C=C2/Sc3ccc(C(=O)NCCN4CCCC4)cc3NC2=O)c1	HCMV inh inconclusive, HCV inh inconclusive (no result: MARV entry inh, LASV entry inh)
COC(=O)CC1C(C)(C)C(O)C2CC3=C4C=C(OC)OC(c5ccoc5)[C@]4(C)CCC3[C@@]1(C)C2=O (some centres undefined)	none (no result: MARV entry inh, HCMV inh, LASV entry inh, HCV inh)
CC(C)Cn1c(N)c(C(=O)COC(=O)c2c(F)cccc2F)c(=O)n(C)c1=O	FMDV inh inconclusive (no result: MARV entry inh, LASV entry inh)
CC(C)(C)C1=CC=C(C(C)(C)C)C(=O)C1=O	Giardia FBPA inh 7.92µM (no result: MARV entry inh, HCMV inh, LASV entry inh, FMDV inh, HCV inh)
Cc1nc2cc(C(=O)OCC(=O)N(CC(C)C)C3CCS(=O)(=O)C3)ccc2n1-c1ccccc1 (centres undefined)	MARV entry inh inconclusive, HCMV inh -96, HCV inh inconclusive
C=CCSc1nc2sc3c(c2c(=O)[nH]1)CC(C)(C)OC3	none (no result: Giardia FBPA inh)
Cc1nn2c(N3CCN(C)CC3)cc(C(C)(C)C)nc2c1-c1ccccc1	MARV entry inh 10µM, HCMV inh -67, LASV entry inh inconclusive, FMDV inh inconclusive, HCV inh inconclusive
CCc1ccccc1NC(=O)C(=O)NCCc1sc(-c2cccc(F)c2)nc1C	none (no result: MARV entry inh, Giardia FBPA inh, HCV inh)
C[C@H]1[C@H](c2ccccc2)Oc2cccc(N3CCCC3)c2S(=O)(=O)N1Cc1cccc(F)c1	none (no result: MARV entry inh, Giardia FBPA inh, LASV entry inh, FMDV inh, HCV inh)
Cc1oc(-c2ccccc2Cl)nc1CS(=O)CC(=O)N1CCN(c2cccc(C(F)(F)F)c2)CC1 (centres undefined)	HCMV inh inconclusive, LASV entry inh inconclusive (no result: MARV entry inh, Giardia FBPA inh, HCV inh)
COc1ccc(/C=C/C(=O)Nc2ccccc2C(F)(F)F)cc1OC	LASV entry inh inconclusive
OC(CNCCc1ccc(C(F)(F)F)cc1)COc1ccc2ccccc2c1 (centres undefined)	MARV entry inh inconclusive, LASV entry inh 16.4µM, HCV inh inconclusive
